# Test results: the supplement of paper PMC12632987
# Whole data set: some 2,300 sequences, median “median log2 fold change of GCK-ALFA target abundance (FLAG IP / Myc IP barcode read proportion)” near 0.095, cut for the lowest 2% near -0.47. The sample as a whole holds a higher share of the lowest values than the screen did.
# B1: LC3A_28_1027 (protein)
# chain: SAAEKAIEKAREEARKQKAEGKDIYVTIEVTSSTTLEDAKTIVEGIREIVEEFKDEKNINIIIDVERGVSQEVIDTLADGAEEIEKEYPNVNIIIALEEE
# B2: LC3A_127_175 (protein)
# chain: ELEELLKKLLEVAEELSEELSKPDADLEEIERLVKEAIELAKKALELDPRAEPILEAAEEIKKQLEQYKKAPEEKKEELREHMEMLAESLIIEIESLLLR
# B3: LC3A_23_616 (protein)
# chain: MYKVEIIVDIIVPKEEAEKVEKDLLETINKVLEKNKSKIKEYKIEVEKEELEDGTVLLTIKVTIIYDGNKEEAEELANELVSAIDKTAPDAVISAEVSKI
# B4: LC3A_141_376 (protein)
# chain: KEVEFELEAKGETPEEVVEKMDELEEKVLKAYEELGGGKVKVKVTLTLTNRETGEVKVVEEEFVGDKETIEMLLDGFLIEAASAVMRAPTDVKLKVVLEK
# B5: LC3A_28_1118 (protein)
# chain: SLAEKVIKAFEKQVEAAIASGEETLIEVEVSPELSQEEVEKLAKKMAEYAKKAAEKLKVSVLVSVEKGVSQEKIDIIADEAEKVEEEYPNVNVIIALEEE
# B6: LC3A_3_1420 (protein)
# chain: MEEELERALEELREAGWSEETLEALREVVEALLERGAEEEARRVLELVLENKDISSEDLLEVLREVLELLKTPGVSPEEAVERLEELLRIARNEQEIEEL
# B7: LC3A_free_0_2100 (protein)
# chain: MVTKVEVLGIIPDKSAKEAAEAIKEKLEEYGKKLSEEKGWKVTVELTEVDGSYVITVTIEGEGMSIEEGLEIADEIADLIEELAKEHGVEVTIYESVYEE
# B8: LC3A_147_496 (protein)
# chain: ATVEVDVLVKDKEAAEKVVEEFKKLVEKLKKQGIEVELEVEIEQISPDTWYVKITIKIKAKTEEEEKKVANEVVDEIEKIEEKYKDKILASLISVEIEEK
# B9: LC3A_147_464 (protein)
# chain: MKYRVELDVLVKNLTPELLADFEELAEEIKKKFPDAEVELKVETDPEDPSLSLVTLTVTVDTEEDAKKIEDFLDKKLEELEKKYKDQILASMISREKVEP
# B10: LC3A_147_465 (protein)
# chain: KKYEVVLDVLVKDLTPELLKDFEELAEEIKEKFPDAEVELKVETDPEDPSLTLVTLTVTVDTEEDAEKILDFLDEKEEELEKKYSDQILASMISKQEVEP
# B11: LC3A_23_598 (protein)
# chain: MYKVELIVSLIGEEEEIKKKAEKLKKEIEKILEKYKDKIISYKINVSFEKLEDGKTYLEIEVEIIIEDDEEVAEEIAEELTDAADKILPDGVISVEVEKL
# B12: LC3A_141_368 (protein)
# chain: TTLTITTDIGRASLDEIVAKMDELEEAALAAHRELGGGRVRVTVTITVKNLKTGETTTITEEFEADEEELELIMEGVLIEVASYALTEDAEVTVTVTLEG
# B13: LC3A_3_1723 (protein)
# chain: MEKIKAEALAVLKAQGASPETIKAAEELLKALEEKGFLEAAKTLLEELKKLKGVSSEDLLAALKDLLYKVTNEDLSEEEVIEEIKREFSVLKSAKEIEEL
# B14: LC3A_141_386 (protein)
# chain: MKKEFEFTATEEEAQEVFDFFDEVEKELLEMIEESGGKPVKVKVTIKATNDETGEVVEKEEEFTVTKENVSEVMEGLAIEVLSLLDKVKGTVEVKIEAEV
# B15: LC3A_28_1018 (protein)
# chain: SELEEQIEEIEKEVEEAIEKGEDVVVTLEIKGSMSEEEVREAMERVKEIVLEGAEKGKVDLVIDVDKDVSQEKLDIVLEAADEIEEKAPNVNVIIALEER
# B16: LC3A_147_510 (protein)
# chain: YLVEIDVDLLVKNAVEEVKKRFKEIVEKLKKKGYKVELEIKEEKIDENTYYVEVTIKIYAETKEEAEKAANETLSLLDEMLEELKDEILGSLISVDIEET
# B17: LC3A_59_2020 (protein)
# chain: SEEIEEYREKMRANIDDIDAFTATVREALEKFKDDPEKVKEILKAAMDVVVEELGADKEEAEKVLEEMLKILEEEKDKEKAIEKIVDLIRDLLLLTPIEE
# B18: LC3A_free_8_2464 (protein)
# chain: ASQKLVDTIVAKLDELEKALVKKAKEEGKSRLDILELELEVGSAIAELISNVDASPEEILKTLKEDLKDIIKVAKEIGEEVAKLAKEKSKEILAEAEALI
# B19: LC3A_17_552 (protein)
# chain: REELRERLRRLLEELRALVERLEPYDPEAARRLRERLERAEELLEAGRLREAAETLAEAAREAARRAEELEPKYGNEMSVLAMEFNGLELEAIGLLLELD
# B20: LC3A_132_298 (protein)
# chain: DEEKAKEILEKVKEKVEEAKENIDNEEKVEELLEEIEELIKEAEEKLSPELLAKVMEEVAELLDELSQKFLEAGKEHLAMLADGLAIEAESLALRAEKEI
# B21: LC3A_3_1773 (protein)
# chain: MEELLARFEEKLRAAGFSEEVIKEALAAIKTFLEKGREEVAETFLELMLEAKDLSEEKLLVMARMAKELAEESKVSEEELIKELKRLFESIAGIEELDEE
# B22: LC3A_3_1887 (protein)
# chain: MDEKIEETLKRLKEAGASEETLEAFKRVVEKLKARGWDEALNTLIEKVDELLDAPDEVRLAFLQDVLALLDTPGVSEEELIAGINELATLAKNEAEIIEL
# B23: LC3A_28_691 (protein)
# chain: SAIDETIARIRAQAEAALAAGEEALLEVTVPATATQEDIDRLIATIREAVERLAGVGKVYIVVDVESGVAQENITRLADALDELEAEYPNVTVVIALDED
# B24: LC3A_28_654 (protein)
# chain: EEVEKELKEALKEAEEAKKKKEPAVITIKVSGKVNEEELKKILETLEKIAELLKDIKGSAIIIDLDKDVKEEFKNKLIDKAEELEKKYPNVTVIIALEER
# B25: LC3A_3_1762 (protein)
# chain: MEAFIEAAAKELKEAGASEELIEKASRALRLLLERGLEETAKEFVKVLLELLKKSEELALDLAEDVLTLLETSTLSPEELAKAVRSEMNAALSEAEIEEL
# B26: LC3A_28_950 (protein)
# chain: MSIEENIEKALKEAKEAKEKNEPVVITLVLEDDPSEEAVEALIEAMEEIAELLKDIKGTTIIVDVSSKVKQEHIDAIADKGEEIEKKYPNINVIIALDED
# B27: LC3A_102_127 (protein)
# chain: EVEKLKKELLEKVKKEVEKLLEKDKSLSEEEKKKILELAEKLAEAKLENAEIEIQHGFVDIYLEDKAIELQEELEKIDKELAKKINEIIEKGVEEFRKKL
# B28: LC3A_free_46_2348 (protein)
# chain: YKAEILIDLLAKDKETLEKAVKEIVEEAKKIAEKYNLELEIKVKIEKLEDGSYYAEIEITLKGETEEDLQKAVNELINKIEEIAKKYGVAAIISYEIIKE
# B29: LC3A_28_708 (protein)
# chain: NPLEESIKKALEEAKAAAKAGESTVITIKVPGSATEEDIEKLIKALEEIAEITKDLPSTSIIIDVDGGVKQEHIDKIADAAEEIEKKYPNVTVIIALDET
# Target: MAP1LC3A, Q9H492
# Test: median log2 fold change of GCK-ALFA target abundance (FLAG IP / Myc IP barcode read proportion) (log2 ratio); each designed protein is fused to an ALFA-tag nanobody in HEK293 cells to bring the named protein to FLAG-tagged glucokinase (GCK); Myc marks an untargeted standard; higher = target protein stabilised (more abundant)
# Conditions: target protein: 3xFLAG-MCP-GCK-ALFA reporter; HEK293 landing pad (RPLP)
# How it was run: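 Sequencing of reverse-transcribed, amplified circular RNA barcodes from anti-FLAG and anti-Myc immunoprecipitates provided the readout for an ALFA-nanobody-fused binder library recombined into HEK293 landing-pad cells. Those cells were induced with 2 μg mL^−1 doxycycline, transfected with a plasmid expressing a FLAG-tagged target and a Myc-tagged standard, and lysed after 48 h. Target abundance is the per-binder median log2 ratio of FLAG to Myc barcode read proportions. Only barcodes at a proportion of ≥10^−7 in both replicates and binders with ≥3 barcodes per replicate were kept, with a 10^−6 pseudocount added before the two replicates were pooled.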
row,Binder,median log2 fold change
1,B1,0.173
2,B2,0.0944
3,B3,-0.672
4,B4,-0.00697
5,B5,-0.00261
6,B6,0.3
7,B7,-0.121
8,B8,-0.154
9,B9,-0.487
10,B10,-0.192
11,B11,-0.0746
12,B12,-0.781
13,B13,0.206
14,B14,0.221
15,B15,-0.171
16,B16,-0.119
17,B17,-0.571
18,B18,-0.304
19,B19,0.248
20,B20,-0.0134
21,B21,0.23
22,B22,0.21
23,B23,-0.0472
24,B24,0.153
25,B25,0.226
26,B26,0.204
27,B27,-0.519
28,B28,-0.204
29,B29,0.0817
